PubChem BioAssay
Calls of active or inactive are those of the source. Cut-off read from the data, not from the text of the source, unless noted: active = inhibition above about 80%; inactive = the rest.

Legend:
[1] = LFS_MB_1R medulloblastoma cell growth inhibition, synergistic combos for chromothripsis tumors, cisplatin or BGB combos (AID 1671452); conditions: LFS_MB_1R medulloblastoma cells, stronger effect = higher value;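 note: cells exposed for 96 hours before readout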
[2] = CRL2098 osteosarcoma cell growth inhibition, synergistic combos for chromothripsis tumors, BGB or cisplatin IC20 combos (AID 1671454); conditions: CRL2098 osteosarcoma cells, drug combinations, stronger effect = higher value;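 note: cells exposed for 96 h before readout; 0% = vehicle DMSO and 100% = killing by high DMSO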
[3] = HD-MB03 medulloblastoma cell growth inhibition, synergistic combos for chromothripsis tumors, BGB or cisplatin IC20 combos (AID 1671455; in the data active = inhibition above about 83%;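 note: 0% = vehicle DMSO and 100% = high DMSO as cytotoxic control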); conditions: HD-MB03 medulloblastoma cells, stronger effect = higher value
[4] = UWB1.289 ovarian carcinoma cell growth inhibition, synergistic combos for chromothripsis tumors, BGB or cisplatin combos (AID 1671456); conditions: UWB1.289 ovarian carcinoma cells, stronger effect = higher value;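 note: cells exposed to compound for four days; 0% = vehicle DMSO and 100% = killing by high DMSO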
[5] = LFS_MB_2R medulloblastoma cell growth inhibition, synergistic combos for chromothripsis tumors, cisplatin combos (AID 1671457); conditions: LFS_MB_2R medulloblastoma cells, stronger effect = higher value;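 note: cells exposed to compound for four days before readout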
[6] = UWB1.289_BRCA1 ovarian cancer growth, cell-based, BGB or cisplatin combinations (AID 1671459); conditions: UWB1.289 BRCA1 ovarian carcinoma, drug combinations, stronger effect = higher value
[7] = human astrocyte viability loss, single and combined drugs, cytotoxicity control for chromothriptic childhood tumor combination screen, cell-based, BGB or cisplatin IC20 combos (AID 1671460); conditions: Human astrocytes, drug combinations, stronger effect = higher value;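 note: cells exposed to compounds for 96 hours before viability readout; 0% = vehicle and 100% = killing control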
[8] = biological target: NAD(+) hydrolase SARM1 (Homo sapiens) (UniProt Q6SZW1); assay: SARM1 TIR NADase inhibitors, cell lysate, NAD-Glo luminescence (AID 1508614;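 active = compound whose remaining NAD level is above about 45 nM, limit read from the data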;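 note: higher remaining NAD means stronger inhibition of SARM1 NADase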); conditions: SAM-TIR HEK293T lysate NADase, at 1 µM, stronger effect = higher value
[9] = biological target: Mitogen-activated protein kinase 7 (Homo sapiens) (UniProt Q13164); assay: ERK5 transactivation activators in reporter cells, primary screen, cell-based, HTS (AID 1508626;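 active = luciferase signal above three times the same-plate solvent-only control wells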;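 note: luciferase driven by Gal4-ERK5 fusion binding five Gal4 sites before minimal TATA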); conditions: HeLa Gal4-ERK5 transactivation, 18 h, at 5 µM, stronger effect = higher value
[10] = circadian clock period modulators, cell-based, LOPAC library, luminescence reporter (AID 2774; call rule not given here;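 note: values are relative to mean of DMSO wells on each plate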); conditions: circadian reporter cells, at 7 µM, actives lie on both sides
[11] = tested on: Hepatitis C virus NS3 helicase; assay: HCV NS3 helicase inhibitors, primary screen, biochemical, fluorescence polarization, LOPAC1280 library (AID 687035; in the data active = inhibition above about 37%); conditions: Purified HCV NS3 helicase, Cy5-dT15 ssDNA binding fluorescence polarization; stronger effect = higher value; concentration not given here
[12] = Cy5 fluorescence quenching or enhancement artefacts, artefact control for HCV NS3 helicase inhibitor project, biochemical, LOPAC1280 (AID 687037; call rule not given here); conditions: Cy5-DNA-NS3h complex fluorescence interference counterscreen
[13] = phospholipid biosynthesis inhibitors in animal cells, primary screen, cell-based, LOPAC library, screen 4 (AID 1347384; call rule not given here); conditions: phospholipid biosynthesis inhibition screen, at 10 µM
[14] = viability rescue of complex I mutant cybrids, primary screen, cell-based, galactose medium, ATP luminescence (AID 1645843;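 active = z-score of at least 1.8 in each of two replicates, scored against plate mean and spread of sample wells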;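 note: positive z means more ATP and so rescue of galactose-driven cybrid death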); conditions: complex I mutant cybrid cells, 72 h, stronger effect = higher value
[15] = measured here: combination with BGB IC40, at 0.05 µM
[16] = measured here: combination with cisplatin, at 0.5 µM
[17] = measured here: combination with cisplatin, at 5 µM
[18] = measured here: combination with BGB at IC20, at 0.5 µM
[19] = measured here: combination with cisplatin at IC20, at 0.5 µM
[20] = measured here: combo with BGB at IC20, at 0.5 µM
[21] = measured here: combo with cisplatin at IC20, at 0.5 µM
[22] = measured here: inhibition with BGB combination, at 0.05 µM
[23] = measured here: inhibition with cisplatin combination, at 0.05 µM
[24] = BGB combination, concentration series, at 5 µM
[25] = cisplatin combination, concentration series, at 5 µM
[26] = measured here: combo with BGB IC20, at 0.5 µM
[27] = measured here: combo with cisplatin IC20, at 0.5 µM

Sequence of NAD(+) hydrolase SARM1 (Homo sapiens) (Q6SZW1 whole entry, looked up, the tested form may be a part): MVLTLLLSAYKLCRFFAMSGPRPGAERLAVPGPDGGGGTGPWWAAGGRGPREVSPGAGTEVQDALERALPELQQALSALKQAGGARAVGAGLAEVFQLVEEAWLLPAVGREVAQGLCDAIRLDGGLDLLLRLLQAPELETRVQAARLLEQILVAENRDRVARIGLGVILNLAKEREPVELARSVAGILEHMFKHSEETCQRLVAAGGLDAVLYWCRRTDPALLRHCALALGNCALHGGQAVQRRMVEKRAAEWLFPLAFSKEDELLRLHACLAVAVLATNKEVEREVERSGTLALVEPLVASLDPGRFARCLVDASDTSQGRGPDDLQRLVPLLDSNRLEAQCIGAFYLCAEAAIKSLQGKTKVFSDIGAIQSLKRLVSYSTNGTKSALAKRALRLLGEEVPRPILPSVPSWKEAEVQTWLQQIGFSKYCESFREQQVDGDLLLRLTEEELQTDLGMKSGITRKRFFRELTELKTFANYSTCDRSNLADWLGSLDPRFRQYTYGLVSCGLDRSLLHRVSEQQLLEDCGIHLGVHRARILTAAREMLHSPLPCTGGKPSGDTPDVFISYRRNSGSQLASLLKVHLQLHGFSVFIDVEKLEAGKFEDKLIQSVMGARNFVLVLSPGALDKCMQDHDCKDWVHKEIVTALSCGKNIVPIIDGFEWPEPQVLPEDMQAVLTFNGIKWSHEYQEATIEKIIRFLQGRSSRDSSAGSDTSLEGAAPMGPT
Sequence of Mitogen-activated protein kinase 7 (Homo sapiens) (Q13164 whole entry, looked up, the tested form may be a part): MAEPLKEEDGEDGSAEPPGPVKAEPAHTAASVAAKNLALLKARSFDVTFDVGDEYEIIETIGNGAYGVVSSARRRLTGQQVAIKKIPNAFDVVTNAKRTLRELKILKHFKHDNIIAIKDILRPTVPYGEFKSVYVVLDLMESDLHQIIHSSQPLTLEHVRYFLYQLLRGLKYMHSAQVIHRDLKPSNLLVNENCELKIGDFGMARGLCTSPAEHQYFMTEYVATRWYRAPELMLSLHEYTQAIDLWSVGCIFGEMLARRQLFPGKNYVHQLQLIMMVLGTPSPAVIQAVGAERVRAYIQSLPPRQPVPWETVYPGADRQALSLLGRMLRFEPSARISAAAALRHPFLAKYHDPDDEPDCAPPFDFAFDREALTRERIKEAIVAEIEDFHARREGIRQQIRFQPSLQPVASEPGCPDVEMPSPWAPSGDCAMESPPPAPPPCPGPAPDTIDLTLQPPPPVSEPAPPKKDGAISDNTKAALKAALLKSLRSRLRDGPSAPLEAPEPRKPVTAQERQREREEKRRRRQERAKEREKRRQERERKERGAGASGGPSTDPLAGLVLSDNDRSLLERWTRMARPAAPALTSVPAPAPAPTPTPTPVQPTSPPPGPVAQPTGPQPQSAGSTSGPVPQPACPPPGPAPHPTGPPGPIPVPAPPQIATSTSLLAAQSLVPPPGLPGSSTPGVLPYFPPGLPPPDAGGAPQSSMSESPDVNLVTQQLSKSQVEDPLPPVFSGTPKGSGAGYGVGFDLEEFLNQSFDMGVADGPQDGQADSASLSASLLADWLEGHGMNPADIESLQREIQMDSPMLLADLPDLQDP

O=C(O)CO.[NH2-].[NH2-].[Pt+2]
inhibition ([1]; at 0.5 µM): -13.7% (inactive)
inhibition [1, 15]: -19.6%
inhibition [1, 16]: -19.7%
inhibition [1, 17]: -34.1%
inhibition ([2]; at 0.5 µM): -21.5% (inactive)
inhibition [2, 18]: -45.1%
inhibition [2, 19]: 11.3%
inhibition ([3]; at 0.5 µM): -6.84% (inactive)
inhibition [3, 20]: -6.51%
inhibition [3, 21]: -6.47%
inhibition ([4]; at 0.5 µM): 4.06% (inactive)
inhibition [4, 22]: -8.1%
inhibition [4, 23]: -3.04%
inhibition ([5]; at 0.5 µM): -20.3% (inactive)
inhibition [5, 16]: -13.9%
inhibition [5, 17]: -30.3%
inhibition [6, 24]: -0.864%
inhibition ([6]; at 0.5 µM): -1.6% (inactive)
inhibition [6, 25]: 15.4%
inhibition ([7]; at 0.5 µM): 13.7% (inactive)
inhibition [7, 26]: 19.5%
inhibition [7, 27]: 18.5%

C[C@]12C=CC(=O)N[C@@H]1CC[C@@H]1[C@@H]2CC[C@]2(C)[C@@H](C(=O)Nc3cc(C(F)(F)F)ccc3C(F)(F)F)CC[C@@H]12
remaining NAD [8]: 10 nM (inactive)

CCCCCCCCCCCCCCCC(=O)OC[C@@H](NC(=O)C(Cl)Cl)[C@H](O)c1ccc([N+](=O)[O-])cc1
remaining NAD [8]: 10 nM (inactive)
luciferase signal [9]: 64 AU (inactive)

Nc1nc2[nH]cc(CCc3ccc(C(=O)N[C@@H](CCC(=O)O)C(=O)O)cc3)c2c(=O)[nH]1
remaining NAD [8]: 10 nM (inactive)

CC1(C)C(=O)N(CCN2CCC(C(=O)c3ccc(F)cc3)CC2)c2ccccc21
period change [10]: 0.085 h (inactive)
inhibition [11]: -1% (inactive)
fluorescence ratio (interference) [12]: 1 (inactive)
outcome [13]: inactive
z-score [14]: -1.21 (inactive)

CC(C)OC(=O)[C@H](C)N[P@](=O)(OC[C@H]1O[C@@H](n2ccc(=O)[nH]c2=O)[C@](C)(F)[C@@H]1O)Oc1ccccc1
inhibition ([1]; at 0.5 µM): -18.8% (inactive)
inhibition [1, 15]: -16%
inhibition [1, 16]: -13.4%
inhibition [1, 17]: -6.21%
inhibition ([2]; at 0.5 µM): -13.4% (inactive)
inhibition [2, 18]: 11.7%
inhibition [2, 19]: -20.8%
inhibition ([3]; at 0.5 µM): -3.62% (inactive)
inhibition [3, 20]: -1.34%
inhibition [3, 21]: -5.16%
inhibition ([4]; at 0.5 µM): 0.46% (inactive)
inhibition [4, 22]: -14.4%
inhibition [4, 23]: -6.56%
inhibition ([5]; at 0.5 µM): -20% (inactive)
inhibition [5, 16]: -25%
inhibition [5, 17]: -21.1%
inhibition [6, 24]: 0.431%
inhibition ([6]; at 0.5 µM): -0.57% (inactive)
inhibition [6, 25]: 20%
inhibition ([7]; at 0.5 µM): 4.95% (inactive)
inhibition [7, 26]: 12%
inhibition [7, 27]: 8.21%
